# Measurements published in PubChem BioAssay (EPA / NIEHS).
# Some structures have more than one record in an assay (separate samples or runs), and their calls can disagree. Activity calls are given as the source filed them. The calls were made as follows: active = hit-call score of the fitted dose curve at least 0.9, where 1 is the maximum; inactive = score below 0.9.
# Assays:
# Conditions in all cases: mRNA level, 48 h; actives raise or lower the signal
# [1] = read-out: MicroRNA 122 (MIR122), gene 406906; assay: LTEA_HepaRG_MIR122: Life Technologies and Expression Analysis (LTEA) Assay for MicroRNA 122 (MIR122) using HepaRG (AID 2283516); also: the transcript read is the microRNA miR-122
# Outline: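 Changes in transcript abundance, up or down relative to 0.5% DMSO vehicle, were scored after 48 h chemical treatment of HepaRG cells (maximum 100 uM). Quantification used TaqMan qRT-PCR normalized to housekeeping genes.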
# [2] = read-out: matrix metalloproteinase-10 (MMP10), MMP10 (gene 4319); assay: LTEA_HepaRG_MMP10: Life Technologies and Expression Analysis (LTEA) Assay for matrix metalloproteinase-10 (MMP10) using HepaRG (AID 2283517)
# Outline: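 Transcript levels come from Fluidigm qRT-PCR normalized to three housekeeping genes, with curves fitted bidirectionally against 0.5% DMSO. Human HepaRG cells were dosed for 48 hours at concentrations up to 100 uM.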
# [3] = read-out: MYC, MYC (gene 4609); assay: LTEA_HepaRG_MYC: Life Technologies and Expression Analysis (LTEA) Assay for MYC using HepaRG (AID 2283518)
# Outline: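 HepaRG, ~100,000 cells/well, collagen I; 48 h plating; serum-free induction medium; 48 h dosing, duplicate, 100 uM top, half-log, 0.5% DMSO; total RNA → qRT-PCR MYC; gain/loss fit vs DMSO.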
# [4] = read-out: matrix metalloproteinase-3 (MMP3), MMP3 (gene 4314); assay: LTEA_HepaRG_MMP3: Life Technologies and Expression Analysis (LTEA) Assay for matrix metalloproteinase-3 (MMP3) using HepaRG (AID 2283519)
# Outline: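 qRT-PCR read-out of MMP3 mRNA (normalised to three housekeeping genes) in HepaRG liver cells after 48 h chemical exposure; 8-point half-log series, top 100 uM, 0.5% DMSO vehicle. Bidirectional curve fitting against DMSO baseline.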
# [5] = read-out: Paternally Expressed 10 (PEG10), PEG10 (gene 23089); assay: LTEA_HepaRG_PEG10: Life Technologies and Expression Analysis (LTEA) Assay for Paternally Expressed 10 (PEG10) using HepaRG (AID 2283520);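 as to AC50: PEG10 transcript by qRT-PCR normalised to ACTB GAPDH and POLR2A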
# Outline: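 After 48 h exposure of differentiated HepaRG cells (0.5% DMSO vehicle, eight concentrations up to 100 uM, duplicates), PEG10 mRNA was measured by TaqMan qRT-PCR. Values were normalised to endogenous control genes and analysed bidirectionally against vehicle.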
# [6] = read-out: Nuclear factor NF-kappa-B p105 subunit (Homo sapiens) (UniProt P19838); assay: LTEA_HepaRG_NFKB1: Life Technologies and Expression Analysis (LTEA) Assay for Nuclear Factor Kappa B Subunit 1 (NFKB1) using HepaRG (AID 2283521);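 also: TaqMan qRT-PCR transcript normalised to ACTB GAPDH and POLR2A housekeeping genes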
# Outline: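 Differentiated human HepaRG cells were exposed for 48 h in serum-free induction medium to eight concentrations (top 100 uM, half-log steps, 0.5% DMSO), in duplicate. NFKB1 mRNA was measured by TaqMan qRT-PCR, normalized to ACTB/GAPDH/POLR2A, and fitted bidirectionally against DMSO.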
# [7] = read-out: Protein phosphatase 2A (PPP2R4), PTPA (gene 5524); assay: LTEA_HepaRG_PPP2R4: Life Technologies and Expression Analysis (LTEA) Assay for Protein phosphatase 2A (PPP2R4) using HepaRG (AID 2283522)
# Outline: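 Using HepaRG cultures maintained in 0.5% DMSO, chemicals are tested 48 h at up to 100 uM in duplicate. Induction or suppression of PPP2R4 mRNA, measured by qRT-PCR, is fitted bidirectionally against the vehicle baseline.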
# [8] = read-out: Phosphatase and tensin (PTEN), PTEN (gene 5728); assay: LTEA_HepaRG_PTEN: Life Technologies and Expression Analysis (LTEA) Assay for Phosphatase and tensin (PTEN) using HepaRG (AID 2283523)
# Outline: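 HepaRG, 48 h exposure, 8-pt half-log series from 100 uM top, 0.5% DMSO vehicle, duplicates. Readout: Fluidigm qRT-PCR of PTEN transcript; housekeeping normalization (ACTB, GAPDH, POLR2A). Gain or loss fitted relative to DMSO baseline.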
# [9] = read-out: solute carrier (SLC22A1), SLC22A1 (gene 6580); assay: LTEA_HepaRG_SLC22A1: Life Technologies and Expression Analysis (LTEA) Assay for solute carrier (SLC22A1) using HepaRG (AID 2283524)
# Outline: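 qRT-PCR readout (TaqMan, Fluidigm arrays) of SLC22A1 transcript, normalized to three housekeeping genes; bidirectional curve fit relative to 0.5% DMSO vehicle. Differentiated human HepaRG cells, 48 h chemical exposure, top concentration 100 uM, half-log steps, eight points.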
# [10] = read-out: Pyruvate Dehydrogenase Kinase 4 (PDK4), PDK4 (gene 5166); assay: LTEA_HepaRG_PDK4: Life Technologies and Expression Analysis (LTEA) Assay for Pyruvate Dehydrogenase Kinase 4 (PDK4) using HepaRG (AID 2283525)
# Outline: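 HepaRG (human liver line), 48 h chemical exposure, 8-pt half-log CRC top 100 uM, 0.5% DMSO vehicle, duplicates. Readout: TaqMan qRT-PCR of PDK4 mRNA, housekeeping-normalized; gain/loss fit relative to DMSO baseline.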
# Nuclear factor NF-kappa-B p105 subunit (Homo sapiens), sequence (P19838 whole entry, looked up): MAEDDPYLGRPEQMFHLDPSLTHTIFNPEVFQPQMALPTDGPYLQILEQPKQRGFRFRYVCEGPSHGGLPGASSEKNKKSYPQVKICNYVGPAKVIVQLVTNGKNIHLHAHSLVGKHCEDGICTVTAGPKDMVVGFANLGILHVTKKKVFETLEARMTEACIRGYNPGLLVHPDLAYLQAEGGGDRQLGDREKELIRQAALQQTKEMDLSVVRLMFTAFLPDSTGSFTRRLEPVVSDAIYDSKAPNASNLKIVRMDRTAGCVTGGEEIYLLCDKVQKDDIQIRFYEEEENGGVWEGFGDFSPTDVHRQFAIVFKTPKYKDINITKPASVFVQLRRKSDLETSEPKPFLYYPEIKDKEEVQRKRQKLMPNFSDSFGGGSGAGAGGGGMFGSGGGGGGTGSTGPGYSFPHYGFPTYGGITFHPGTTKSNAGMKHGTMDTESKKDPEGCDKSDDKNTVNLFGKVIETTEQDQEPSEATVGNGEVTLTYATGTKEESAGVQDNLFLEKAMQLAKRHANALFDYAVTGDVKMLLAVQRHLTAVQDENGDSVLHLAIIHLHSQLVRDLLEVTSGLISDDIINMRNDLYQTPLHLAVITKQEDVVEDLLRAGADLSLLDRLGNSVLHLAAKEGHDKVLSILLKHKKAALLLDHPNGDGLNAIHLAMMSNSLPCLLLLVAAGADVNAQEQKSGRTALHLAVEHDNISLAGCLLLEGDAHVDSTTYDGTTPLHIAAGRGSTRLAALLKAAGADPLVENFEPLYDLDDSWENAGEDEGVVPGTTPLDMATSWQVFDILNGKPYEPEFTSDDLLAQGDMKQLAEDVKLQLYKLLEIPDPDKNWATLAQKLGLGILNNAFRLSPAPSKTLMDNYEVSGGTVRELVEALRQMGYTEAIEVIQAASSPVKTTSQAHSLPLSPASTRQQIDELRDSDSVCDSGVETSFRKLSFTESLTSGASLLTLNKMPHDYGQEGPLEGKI
smiles,measurement,setting,value
FC(F)C(F)(F)OCC(Cn1cncn1)c1ccc(Cl)cc1Cl (stereo unspecified),AC50,[1],59.2 µM (active)
same,AC50,[2],49.8 µM (active)
same,AC50,[3],37.3 µM (active)
same,AC50,[4],66.9 µM (active)
same,outcome,[5],inactive
same,outcome,[6],inactive
same,AC50,[7],90.4 µM (active)
same,outcome,[8],inactive
same,AC50,[9],19.7 µM (active)
same,AC50,[10],12 µM (active)
CCNc1nc(Cl)nc(NC(C)(C)C#N)n1,outcome,[1],inactive
same,outcome,[2],inactive
same,outcome,[3],inactive
same,outcome,[4],inactive
same,AC50,[5],26.5 µM (active)
same,outcome,[7],inactive
same,outcome,[9],inactive
same,outcome,[10],inactive
CCCOCC(=Nc1ccc(Cl)cc1C(F)(F)F)n1ccnc1,AC50,[1],17.1 µM (active)
same,AC50,[2],78.7 µM (active)
same,AC50,[3],50 µM (active)
same,AC50,[4],84.3 µM (active)
same,AC50,[5],28.3 µM (active)
same,outcome,[6],inactive
same,AC50,[7],80.7 µM (active)
same,AC50,[9],21.4 µM (active)
same,AC50,[10],11.5 µM (active)
COP(=O)(OC)SCn1c(=O)oc2cc(Cl)cnc21,outcome,[1],inactive
same,outcome,[2],inactive
same,outcome,[3],inactive
same,outcome,[4],inactive
same,AC50,[5],62.4 µM (active)
same,outcome,[6],inactive
same,outcome,[7],inactive
same,outcome,[8],inactive
same,AC50,[9],50 µM (active)
same,outcome,[10],inactive
C#CCC1=C(C)C(OC(=O)C2C(C=C(C)C)C2(C)C)CC1=O (stereo unspecified),outcome,[1],inactive
same,outcome,[2],inactive
same,outcome,[3],inactive
same,AC50,[4],81.9 µM (active)
same,outcome,[5],inactive
same,outcome,[7],inactive
same,AC50,[9],74.1 µM (active)
same,AC50,[10],9.87 µM (active)
CCCCN(CC)c1c([N+](=O)[O-])cc(C(F)(F)F)cc1[N+](=O)[O-],outcome,[1],inactive
same,outcome,[2],inactive
same,outcome,[3],inactive
same,outcome,[4],inactive
same,outcome,[5],inactive
same,outcome,[6],inactive
same,outcome,[7],inactive
same,outcome,[8],inactive
same,outcome,[9],inactive
same,outcome,[10],inactive
CCc1cccc(CC)c1N(COC)C(=O)CCl,outcome,[1],inactive
same,outcome,[2],inactive
same,outcome,[3],inactive
same,outcome,[4],inactive
same,outcome,[5],inactive
same,outcome,[6],inactive
same,outcome,[7],inactive
same,outcome,[8],inactive
same,outcome,[9],inactive
same,AC50,[10],28.9 µM (active)
CN(C)C(=O)Nc1cccc(C(F)(F)F)c1,outcome,[1],inactive
same,outcome,[2],inactive
same,outcome,[3],inactive
same,AC50,[4],82.7 µM (active)
same,outcome,[5],inactive
same,outcome,[6],inactive
same,outcome,[7],inactive
same,outcome,[8],inactive
same,outcome,[9],inactive
same,outcome,[10],inactive
CN(C)[C@@H]1C(=O)C(C(N)=O)=C(O)[C@@]2(O)C(=O)C3=C(O)c4c(O)cccc4[C@@](C)(O)[C@H]3[C@H](O)[C@@H]12,outcome,[1],inactive
same,outcome,[2],inactive
same,outcome,[3],inactive
same,AC50,[4],5.76 µM (active)
same,outcome,[4],inactive
same,outcome,[5],inactive
same,outcome,[7],inactive
same,outcome,[9],inactive
same,outcome,[10],inactive
CC(C)=CC1C(C(=O)OCN2C(=O)C3=C(CCCC3)C2=O)C1(C)C (stereo unspecified),outcome,[1],inactive
same,outcome,[2],inactive
same,outcome,[4],inactive
same,outcome,[5],inactive
same,outcome,[7],inactive
same,outcome,[9],inactive
same,outcome,[10],inactive
CCCSP(=O)(OCC)Oc1ccc(Br)cc1Cl (stereo unspecified),outcome,[2],inactive
same,outcome,[3],inactive
same,outcome,[4],inactive
same,outcome,[5],inactive
same,outcome,[6],inactive
same,outcome,[7],inactive
same,outcome,[8],inactive
same,outcome,[9],inactive
same,outcome,[10],inactive
CCCOc1nn(C(=O)NS(=O)(=O)c2ccccc2C(=O)OC)c(=O)n1C,outcome,[1],inactive
same,outcome,[2],inactive
same,outcome,[3],inactive
same,outcome,[4],inactive
same,outcome,[5],inactive
same,outcome,[6],inactive
same,outcome,[7],inactive
same,outcome,[8],inactive
same,outcome,[9],inactive
same,outcome,[10],inactive
CCc1cccc(C)c1N(C(=O)CCl)C(C)COC (stereo unspecified),outcome,[1],inactive
same,outcome,[2],inactive
same,outcome,[4],inactive
same,outcome,[5],inactive
same,outcome,[6],inactive
same,outcome,[7],inactive
same,outcome,[9],inactive
same,outcome,[10],inactive
CCOP(=S)(Oc1cnc(C(C)(C)C)nc1)OC(C)C (stereo unspecified),outcome,[1],inactive
same,outcome,[2],inactive
same,outcome,[3],inactive
same,outcome,[4],inactive
same,AC50,[5],13.3 µM (active)
same,outcome,[6],inactive
same,outcome,[7],inactive
same,outcome,[9],inactive
same,AC50,[10],1.35 µM (active)
CCOP(=S)(OCC)OC(Cl)C(Cl)(Cl)Cl (stereo unspecified),outcome,[1],inactive
same,outcome,[2],inactive
same,outcome,[3],inactive
same,outcome,[4],inactive
same,outcome,[5],inactive
same,outcome,[6],inactive
same,outcome,[7],inactive
same,outcome,[8],inactive
same,outcome,[9],inactive
same,outcome,[10],inactive
O=[N+]([O-])c1cc(C(F)(F)F)c(Cl)c([N+](=O)[O-])c1Nc1ncc(C(F)(F)F)cc1Cl,AC50,[2],24.8 µM (active)
same,outcome,[3],inactive
same,AC50,[4],25 µM (active)
same,AC50,[5],49.2 µM (active)
same,outcome,[6],inactive
same,AC50,[7],65.2 µM (active)
same,AC50,[8],59.8 µM (active)
same,AC50,[9],17.8 µM (active)
same,AC50,[10],34 µM (active)
